Assay outcomes from PubChem.
The list is not random: actives were taken first. Their share in the collection is about 3.2%.
BRCA1 expr up: qHTS Assay to Identify Small Molecule Activators of BRCA1 Expression; 1.1% of 380,000 active; MCF7-BRCA1-FFLuc reporter, luminescence, 48 h; response scale: scaled: vehicle 0%, 10 µM genistein 100%; Potency, µM (doses to about 46.1 µM), inactives show at the highest dose activation, hits mostly activators; further: potency means the concentration at half of the fitted maximal effect; nearly all actives have a fitted effect of over 80% in size
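Using MCF7 cells harboring a BRCA1 firefly luciferase reporter, plated 2 h before compound pinning, the screen measured luminescence after 48 h incubation. Responses were normalized to DMSO and 10 microM genistein, then fitted for concentration-effect.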
Nrf2 ARE act: qHTS of Nrf2 Activators. AREc32 ARE-luciferase reporter (MCF7-derived line), luminescence, 24 h. AID 624171, 2012. Potency, µM (doses to about 46.1 µM), without a hit: at the highest dose activation, most hits filed as activators. 0.31% of 410,000 active; further: potency means the concentration at half of the fitted maximal effect; % of control where 0% means no effect; nearly all actives have a fitted effect of over 65% in size
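Luminescent ARE reporter assay in AREc32_Fluc cells: overnight plating at 37 deg C, 24 hr compound incubation, Steady-Glo added, 30 min RT before reading.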
p53 reactivation: qHTS assay for re-activators of p53 using a Luc reporter | H1299 p53-A138V BP100-luciferase reporter, luminescence, 24 h | Potency, µM (series often up to 92.2 µM), inactives show at the highest dose activity change, positive = activation, hits mostly activators | 0.063% of 320,000 active; further: potency means the concentration at half of the fitted maximal effect; % of control where 0% means no effect; nearly all actives have a fitted effect of over 45% in size
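H1299 (p53-null), stable ts p53-A138V + BP100-Luc; 1000 cells/well, Opti-MEM/10% FBS; cpd 4 pt, 1:5; 24 h, 37 deg C, 5% CO2; detection reagent 10 min RT; luminescence.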
A549 tox: Nrf2 qHTS screen for inhibitors: counterscreen for cytotoxicity; Potency, µM (highest dose often 46 µM), inactives show at the top dose activity change, negative = cytotoxicity, most hits filed as inhibitors; 0.16% of 390,000 active; A549 ARE-Fluc cells, CellTiter-Fluor viability, 18-24 h; further: potency means the concentration at half of the fitted maximal effect; on the % scale 0 is the no-effect control and ±100 the full control effect
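A549 ARE-Fluc cells in 5% FBS OPTI-MEM, 5000 cells/well, rested 2 h then exposed to compounds in concentration-response for 18-24 h at 37 °C. Viability by CellTiter-Fluor fluorescence (Ex 405/Em 525) after 30 min; luciferase luminescence (BugLite, 15 min, RT) read afterwards.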
IL-2 act: qHTS of IL-2 Activators; IL-2 activation reporter assay, cell-based qHTS; stimulated with anti-CD3/CD4/CD28 beads; in transgenic mouse T cells; 0.065% of 360,000 active; activation, % (series mostly up to about 46 µM); in the data active means activation above about 50%; inconclusive means mostly about 30% to 49%; further: 0% is about no effect
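First, unstimulated transgenic mouse T cells were exposed to compound for 60 min. Next, anti-CD3/anti-CD4-coated beads with anti-CD28 were added. Finally, after 18 h at 37 degrees C, EGFP and DsRed were imaged.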
Nrf2 inh: Nrf2 qHTS screen for inhibitors. Potency, µM (doses to about 46 µM), inactives show at the highest dose activity change, negative = inhibition, usual class: inhibitors. AID 504444, 2011. A549 ARE-Fluc reporter, luciferase luminescence, 18-24 h. 2.1% of 360,000 active; further: potency means the concentration at half of the fitted maximal effect; on the % scale 0 is the no-effect control and ±100 the full control effect; nearly all actives have a fitted effect of over 60% in size
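Concentration-response testing used A549 ARE_Fluc cells at 5000 cells/well. Following an 18-24 h compound incubation, viability was read by fluorescence (Ex 405/Em 525) and luciferase output by luminescence.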
Starred values were filed as active, the others as inactive; ? = inconclusive; . = not tested or not shown. Unless noted, the call rests on the fitted dose curve; in most records, active means well fitted curve in the direction sought with a large enough effect; inconclusive means small, poorly fitted or top-dose-only effect, or another doubt; inactive means no such curve, though single readings can be large; an effect the other way counts as inactive or inconclusive.

SMILES	BRCA1 expr up	Nrf2 ARE act	p53 reactivation	A549 tox	IL-2 act	Nrf2 inh
COC(=O)C1=C(c2ccc(-c3ccccc3)c(F)c2)C[C@@H]2CC[C@H]1N2C(=O)NCCOc1ccc(OC)cc1	-68.8%	-0.6%	-5.5%	-17.1%	-3.3	16.4µM*
O=C(O)CNC(=O)C(CS)Cc1ccccc1 (stereo unspecified)	9.2%	0.2%	2.5%	-10.0%	-0.4	10.3µM*
O=P1(Nn2cnnc2)C=C(c2ccccc2)OC(c2ccccc2)=C1	18.8%	-0.6%	-2.4%	?	0.2	6.3%
Cc1ccccc1OCCN=Cc1c(O)n(C)c(=O)n(C)c1=O	-44.8%	0.8%	-6.4%	-16.2%	-3.5	20.6µM*
CCOC(=O)[C@]12Cc3cc(C)ccc3[C@H]1N(Cc1ccccc1)C(=O)c1ccccc12	-26.5%	-1.0%	.	?	-0.6	23.1µM*
Cn1c(O)c(C=NCc2cccs2)c(=O)n(C)c1=O	3.7%	6.7%	-1.0%	4.3%	-2.3	-3.1%
CCN(CC)c1ccc(/C=C/[N+](=O)[O-])cc1	-14.5%	0.7%	-9.7%	2.3%	10.8	3.7%
CCOC(=O)CC1c2ccccc2-n2nncc2CN1Cc1ccc(OC)cc1 (stereo unspecified)	-1.4%	0.2%	.	-10.9%	-0.3	23.1µM*
COc1cccc(C(=O)C2CCCN(Cc3ccc(F)cc3)C2)c1 (stereo unspecified)	-39.3%	-0.7%	.	-1.8%	-2.3	3.2%
Cc1nn(Cc2ccc(Cl)cc2Cl)c(Cl)c1C(=O)O	0.1%	4.8%	6.1%	21.9%	-0.6	11.9%
C/C1=C\[C@@H](C)C/C=C/[C@H]2[C@@H]3O[C@]3(C)[C@@H](C)[C@H]3[C@H](Cc4c[nH]c5ccccc45)NC(=O)[C@]32C(=O)/C=C/C(=O)[C@@H]1O	-58.2%	-3.0%	-13.1%	?	-0.3	?
COC(=O)C1=C(c2ccc(-c3ccccc3)c(F)c2)C[C@@H]2CC[C@H]1N2C(=O)NC1CCCCC1	0.0%	0.1%	-0.7%	?	-0.9	18.4µM*
Cc1ccc2c(c1N)C(=O)c1ccccc1C2=O	10µM*	5.1%	?	-19.9%	2.2	?
CCOC(=O)CC1c2ccccc2-n2nncc2CN1C (stereo unspecified)	2.6%	-0.4%	.	6.6%	0.5	0.5%
Cc1ccc(CNCc2c(C(=O)O)n(Cc3ccccc3C)c3cc(C)ccc23)cc1	.	0.7%	.	-0.1%	.	?
CN1C(=O)c2ccccc2Sc2ccc(NC(=O)NCc3ccc(Cl)cc3)cc21	.	-0.2%	.	-10.6%	.	14.6µM*
CCCNS(=O)(=O)c1ccc(OCC(=O)N2CCN(Cc3ccc4c(c3)OCO4)CC2)c(C)c1	-49.0%	7.0%	-4.2%	4.1%	-0.6	11.6µM*
CCN(CC)c1ccc(C=NN2CCCCCC2)cc1	44.9%	2.8%	.	-1.5%	0.8	?
COc1ccc2[nH]cc(CCN=C(NC(=O)c3ccccc3OC)Nc3nc(C)cc(C)n3)c2c1	-61.7%	4.1%	.	-19.9%	.	?
Nc1c(Br)cc2c3c(cccc13)-c1ccccc1-2	-34.9%	13.4%	.	-1.9%	81.8*	14.2%
CC(Cc1ccccc1)NC(N)=O (stereo unspecified)	-5.4%	-0.5%	-3.0%	1.7%	0.4	-1.1%
Nc1c(C(=O)OC2CCCCC2)c2nc3ccccc3nc2n1CC1CCCO1 (stereo unspecified)	0.6%	-0.1%	?	-19.5%	-0.6	23.1µM*
C[C@@H]1O[C@@H](O[C@H]2C[C@@H](O)[C@]3(CO)[C@H]4[C@H](O)C[C@]5(C)[C@@H](C6COC(=O)C6)CC[C@]5(O)[C@@H]4CC[C@]3(O)C2)[C@H](O)[C@H](O)[C@H]1O (stereo partly specified)	-69.0%	-3.9%	4.4%	?	-0.2	0.411µM*
C[C@]12CCC3C(CC[C@H]4CC(O)CC[C@]34C)C1CC/C2=N/NC(=O)c1ccncc1 (stereo partly specified)	-14.0%	0.3%	-4.5%	-5.3%	-0.4	?
CCOc1ccc2nc(N=Nc3c(O)[nH]c(=S)[nH]c3=O)sc2c1	27.2%	0.3%	11.2%	23.1µM*	0.0	18.5%
SMILES	BRCA1 expr up	Nrf2 ARE act	p53 reactivation	A549 tox	IL-2 act	Nrf2 inh
CCN1C(=O)c2ccccc2Sc2ccc(C(=O)N3CCC4(CC3)OCCO4)cc21	-13.5%	1.0%	-5.7%	-4.2%	-2.6	?
COC(=O)C1=C(c2ccc3ccccc3c2)C[C@@H]2CC[C@H]1N2C(=O)NCc1ccc(C(F)(F)F)cc1	-85.4%	-0.1%	-7.3%	-24.6%	-1.7	23.1µM*
CCOC(=O)c1c(/N=C/C2C(=O)NC(=O)NC2=O)sc2c1CCC2	-15.8%	0.0%	2.5%	1.1%	75.7*	-8.3%
COc1ccc(C(=O)CSc2nnc(CNC(=O)c3ccc(S(=O)(=O)N(C)C)cc3)o2)cc1	-15.0%	-0.4%	?	1.3%	1.2	-7.5%
CCCCn1c(O)c(C(CC)=Nc2ccc(OCC)cc2)c(=O)[nH]c1=O	-55.0%	-0.7%	0.5%	1.1%	-2.8	13µM*
CCCNS(=O)(=O)c1ccc(OCC(=O)N2CCN(Cc3ccc4c(c3)OCO4)CC2)cc1	-68.5%	-0.1%	-16.4%	-12.9%	-1.5	8.2µM*
N=c1c2c(n(Cc3ccc(Cl)cc3Cl)c3c1CCC3)CCCC2	-83.1%	6.6%	-4.6%	?	0.4	13µM*
COC(=O)C1=C(c2ccc(OCc3ccccc3)cc2)C[C@@H]2CC[C@H]1N2C(=O)NC1CCN(Cc2ccccc2)CC1	-23.7%	-1.7%	2.9%	20.6µM*	-0.8	20.6µM*
O=c1onc(-c2cccnc2)n1-c1ccccc1F	-18.5%	-0.2%	-0.6%	?	-0.1	0.0%
ClCCN(CCCl)c1ccc(/C=C/c2ccnc3ccccc23)cc1	-29.7%	.	.	.	.	.
CN1C(=O)c2ccccc2Sc2ccc(C(=O)N3CCC4(CC3)OCCO4)cc21	-18.7%	-0.1%	-2.6%	-6.1%	0.1	-0.9%
CCNC(=O)O/N=C(\C)c1sc(-c2ccc(Cl)cc2)nc1C	?	7.6%	5.9%	-1.7%	-1.5	?
O=C(c1ccc2c(c1)N(Cc1c(F)cccc1Cl)C(=O)c1ccccc1S2)N1CCC2(CC1)OCCO2	0.0%	-0.3%	.	?	.	20.6µM*
CC[C@@]1(O)C(=O)OCc2c1cc1n(c2=O)Cc2cc3c(NC(=O)CN)cccc3nc2-1	-80.2%	-0.4%	1.3%	-7.6%	-5.4	2.59µM*
